High-throughput results as filed in PubChem BioAssay.
Shown are actives, neighbours in structure and some others; about 6.7% of the full set was active somewhere.
Mtb FBA inh: Mtb fructose-bisphosphate aldolase inhibition | P9WQA3 | purified M. tuberculosis FBA, fluorescence read-out | inhibition, % at 1 µM | 360,000 tested, 2.3% active | AID 588726
Target sequence (P9WQA3 whole entry, looked up): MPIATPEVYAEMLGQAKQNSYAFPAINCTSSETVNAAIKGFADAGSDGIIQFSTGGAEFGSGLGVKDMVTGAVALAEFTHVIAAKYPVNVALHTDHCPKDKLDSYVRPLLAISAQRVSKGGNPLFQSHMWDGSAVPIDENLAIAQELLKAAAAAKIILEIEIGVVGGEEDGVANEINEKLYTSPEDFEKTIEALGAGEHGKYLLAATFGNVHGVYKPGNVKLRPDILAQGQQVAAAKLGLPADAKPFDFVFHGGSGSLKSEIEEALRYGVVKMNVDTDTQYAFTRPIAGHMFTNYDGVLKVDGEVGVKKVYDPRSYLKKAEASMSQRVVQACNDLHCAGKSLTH
BoNT-A LC inh2: inhibitors of Botulinum neurotoxin A light chain protease. multiplex microsphere protease substrate cleavage, flow cytometry. inhibition, % at 10 µM. 360,000 tested, 0.17% active. AID 588499; in the data active means inhibition above about 30%; inconclusive means no clear call, values can overlap the other calls
BoNT F protease: BoNT F light chain protease inhibition | Multiplex microsphere protease cleavage assay, flow cytometry | inhibition, % at 10 µM | 360,000 tested, 0.22% active | AID 588497; in the data active means inhibition above about 35%, passing the limit was not always enough; inconclusive means no clear call, values can overlap the other calls
Autofluor counter: flagged as autofluorescent in microsphere protease counterscreen; compound autofluorescence counterscreen, microsphere flow cytometry; active compounds read high; fluorescence intensity (no concentration beside the values); 360,000 tested, 3.1% active; AID 624483; in the data active means fluorescence intensity above about 16000; inconclusive means no clear call, values can overlap the other calls
GDH-TPI counter-1: inhibits GDH-TPI coupling enzymes, artifact for Mtb FBA screen | GDH-TPI coupled enzyme counterscreen, NADH absorbance | inhibition, % at 4.8 µM | 360,000 tested, 1.2% active | AID 588335; in the data active means inhibition above about 30%
Anthrax LF inh2: anthrax lethal factor protease inhibition. 360,000 tested, 0.12% active. inhibition, % at 10 µM. multiplex microsphere protease cleavage assay, LF. AID 588501. P15917; in the data active means inhibition above about 30%; inconclusive means no clear call, values can overlap the other calls
Mtb FBA confirm: Mtb FBA inhibition, confirmed; purified M. tuberculosis FBA, fluorescence read-out; shares compounds with Mtb FBA inh; 5,600 tested, 78% active; inhibition, % at 1 µM
GDH-TPI counter-2: counter-screen for M. tuberculosis FBA inhibitors: GDH-TPI coupled enzyme inhibition; shares compounds with Mtb FBA inh; 5,600 tested, 81% active; GDH-TPI coupled enzyme counterscreen, fluorescence; AID 652141; inhibition, % at 1 µM; in the data active means inhibition above about 10%
GDH-TPI dose: counter-screen for M. tuberculosis FBA inhibitors: GDH-TPI dose response. GDH-TPI coupled enzyme assay, fluorescence, artifact counterscreen. 170 tested, 79% active. shares compounds with Mtb FBA inh. IC50, µM. AID 652145; call rule not given here
A number is an active result; 0 = inactive; ? = inconclusive; - = no result shown; + = active, no number. Unless noted, no stated cut-off is given here; in the data, active means inhibition above about 27%; inactive means the rest.

SMILES	Mtb FBA inh	BoNT-A LC inh2	BoNT F protease	Autofluor counter	GDH-TPI counter-1	Anthrax LF inh2	Mtb FBA confirm	GDH-TPI counter-2	others
O=c1c2ccccc2nc(/C=C/c2ccc(O)cc2)n1-c1ccc(O)cc1	0	0	0	0	0	0	-	-
COC(=O)c1nn(-c2ccc3c(c2)OCO3)cc1O	0	0	0	0	0	0	-	-
COc1ccc(S(=O)(=O)Nc2c(NC3CCCCC3)c3ccccc3oc2=O)cc1Cl	29	0	0	0	0	0	+	+
CCN(CC)S(=O)(=O)c1ccc(/C=C/C(=O)Nc2ccc(F)c(F)c2F)cc1	0	0	0	0	0	0	-	-
CCOC(=O)C1CCN(C(=O)c2cc3cc4cc(OC)ccc4nc3o2)CC1	55.4	0	0	0	0	0	109.0	98.2
Cc1ccc2nc(-c3cccc(N)c3)oc2c1	93	0	0	0	0	0	0	0	GDH-TPI dose=0.95
COc1ccc2c(c1)C(NC(C)=O)C(=O)N2C (stereo unspecified)	0	0	0	0	0	0	-	-
C/C=C/Cn1c(SC)nc2c1c(=O)[nH]c(=O)n2C	0	0	0	0	0	0	-	-
CC(OC(=O)c1cccc(S(=O)(=O)N(C)C)c1)C(=O)NCc1ccc2c(c1)OCO2 (stereo unspecified)	0	0	0	0	0	0	-	-
NC(=O)CSc1oc(-c2ccc(F)cc2)nc1S(=O)(=O)c1ccccc1	62	0	0	0	0	0	158	89
COc1ccc2cc(C(=O)c3ccccc3)c(=O)oc2c1	0	0	0	0	0	0	-	-
Fc1ccc(NC(=S)Nc2cccc3ccccc23)cc1	0	0	?	0	0	0	-	-
COC(=O)c1cccc(C(=O)Nc2ccc(F)cc2)n1	0	0	0	0	0	0	-	-
Nc1ccc2c(c1)[nH]c(=O)c1cc(N)ccc12	32.4	0	0	0	0	0	0	18.2
O=C1NC(=O)c2cc(NC(=O)C3CCCO3)ccc21 (stereo unspecified)	38	?	0	22178	0	0	0	0	GDH-TPI dose=4.2
O=C(NCc1ccccn1)c1coc(=O)c(Br)c1	78.4	0	0	0	0	0	0	0
COc1cc(OC)nc(NC(=O)C(C)C)n1	0	0	0	0	0	0	-	-
COc1cc([N+](=O)[O-])ccc1NC(=O)c1cccc(NC(=O)C(C)C)c1	0	0	0	0	0	0	-	-
CC1(C)Cc2nc(Cl)c(C(=O)O)cc2CO1	0	0	0	0	0	0	-	-
CC(C)NC(=O)c1cc2c(=O)n3ccccc3nc2s1	0	0	0	0	0	0	-	-
CC(=O)Nc1cncc(-c2cnn(CC(C)C)c2)n1	61	0	0	0	0	0	50	51
COc1ccc(COC(=O)CN2C(=O)NC3(CC(C)CC(C)(C)C3)C2=O)cc1F (stereo unspecified)	0	0	0	0	0	0	-	-
CCC(=O)Nc1cccc(-c2nc3ccc(C)cc3o2)c1	32	-	-	-	0	-	115	99
CN(C)CCNC(=O)c1cc2cc(Br)ccc2oc1=O	0	0	0	0	0	0	-	-
O=C(COC(=O)C(Cc1ccccc1)NC(=O)c1ccco1)NC1CC1 (stereo unspecified)	0	0	0	0	0	0	-	-
SMILES	Mtb FBA inh	BoNT-A LC inh2	BoNT F protease	Autofluor counter	GDH-TPI counter-1	Anthrax LF inh2	Mtb FBA confirm	GDH-TPI counter-2	others
Cc1ccc(-c2nn(-c3ccccc3)cc2/C=C/C(=O)O)o1	39.2	0	0	0	0	0	0	0
O=C(Cc1ccc([N+](=O)[O-])cc1)Nc1ccc2c(c1)C(=O)NC2=O	0	0	0	0	0	0	-	-
CNC(=O)Nc1nnc(C(C)(C)C)s1	0	0	0	0	0	0	-	-
Cc1ccccc1S(=O)(=O)c1cc2ccccc2nc1N	46	0	0	0	0	0	+	+
Cc1cc(NC(=O)c2coc(=O)c(Br)c2)ccc1C(C)C	49.4	0	0	0	0	0	+	+
O=C1OCC2=C1C(c1ccc(F)cc1)c1cc3c(cc1N2)OCO3 (stereo unspecified)	27	0	0	0	0	0	133	142
COc1cccc(CNC(=O)CSc2cc(=O)n(C)c3ccccc23)c1	0	0	0	0	0	0	-	-
COc1ccccc1CCC(=O)Nc1ccc2c(c1)c(=O)n(C)n2Cc1ccc(F)cc1	105.1	0	0	0	0	0	94.4	77.3
CCNC(=S)Nc1ccc2c(c1)c(=O)n(C)n2CC=C(C)C	62.6	0	0	0	0	0	184.6	151.9
Cc1ccc(C)c(S(=O)(=O)NCc2ccc(C(=O)N3CCOCC3)cc2)c1	0	0	0	0	0	0	-	-
Cc1cccc(NC(=O)CNC(=O)COC(=O)C2CC2C)c1C (stereo unspecified)	30	0	0	0	0	0	0	0
O=C(Nc1ccccn1)c1ccc(Br)c(S(=O)(=O)N2CCCCC2)c1	51	0	0	0	0	0	+	+
O=C(Cc1ccc(Cl)cc1)Nc1ccc2c(c1)C(=O)NC2=O	60	0	0	0	0	0	51	35
Cc1ccc[n+](CC(=O)Nc2ccc([N+](=O)[O-])cc2Cl)c1	0	0	0	0	0	0	-	-
CCc1ccc(-c2cc(C(=O)NN3CCOCC3)c3ccccc3n2)s1	89	0	0	0	0	0	44	35
CC(C)(C)[C@H]1C=C(C(=O)N2CCN(Cc3ccc4c(c3)OCO4)CC2)O[C@@H](OCCCCO)C1	0	0	0	0	0	0	-	-
CC(=O)Nc1ccc(NC(=O)C2Cc3c(-c4ccc5c(c4)OCO5)ccnc3O2)cc1 (stereo unspecified)	33.0	0	0	0	0	0	0	0
Cc1cccc(C)c1NC(=S)NC(=O)CCc1ccccc1	0	0	0	0	0	0	-	-
COc1ccccc1CNC(=O)C1CCN(Cc2nc(-c3cccc(Cl)c3)oc2C)CC1	0	0	0	0	0	0	-	-
O=C1C2C3C=CC(CC3)C2C(=O)N1c1nccs1 (stereo unspecified)	0	0	0	0	0	0	-	-
OCCNc1c2ccccc2nc2c(F)c(F)c(F)c(F)c12	72	0	0	0	0	0	+	+
O=C(NCCc1ccc(F)cc1)c1coc(=O)c(Br)c1	0	0	0	0	0	0	-	-
Cc1ccc(CN2CC(C(=O)Nc3ccc(C)cn3)CC2=O)cc1 (stereo unspecified)	0	0	0	0	0	0	-	-
CC(c1ccccc1)N1C(=O)CC(Sc2ncccc2C(=O)O)C1=O (stereo unspecified)	0	0	0	0	0	0	-	-
